In PubChem BioAssay (NCI) one finds growth data, which are given here for 8 compounds.

What all share (experiment): NCI-60 one-dose screen, 48 h (100 = growth as untreated, 0 = no growth, -100 = all killed)
Common to all, as to settings: 10 µM unless noted

In assay [1] the test system is MOLT-4 leukemia.
In assay [2] the test system is SR leukemia.
The subject of assay [3] is RPMI-8226 leukemia.
For assay [4], the system named is OVCAR-8 ovarian.
For assay [5], the system named is OVCAR-5 ovarian.
The test system of assay [6] is OVCAR-4 ovarian.
For assay [7], the system named is SK-OV-3 ovarian.
The test system of assay [8] is IGROV1 ovarian.
Assay [9] has as its system OVCAR-3 ovarian.
Assay [10] deals with NCI/ADR-RES ovarian.
In assay [11] the test system is T-47D breast.
The test system of assay [12] is BT-549 breast.
The test system of assay [13] is MDA-MB-435 melanoma.
Assay [14] concerns SW-620 colon.
In assay [15] the test system is MCF7 breast.
For assay [16], the system named is HCT-116 colon.
Assay [17] concerns HCC-2998 colon.
Assay [18] has as its system KM12 colon.
For assay [19], the system named is HS 578T breast.

The structures appear in SMILES notation. Several values for one entry are separate records, joined by “and”; a condition that tells them apart may be missing. Equal entries are not always repeated. About 83,000 compounds went through this panel and 20% of them were active in at least one assay; those are over-represented in the sample as a whole.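 Percent growth is the endpoint: 0 to 100 indicates growth inhibition (40 means 60% inhibition), 0 means no net growth, and negative values indicate cell death.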 Activity calls are given as the source filed them. Rule for the calls: active = growth percent below 10; inactive = the rest.

Take `CCCC(C)SP(=S)(SC(C)CCC)SC(C)CCC` (stereo not drawn): the growth was 110% (inactive) in assay [1]; 110% (inactive) in assay [2]; 105% (inactive) in [3]; 107% (inactive) in assay [4]; 112% (inactive) in [5]; 110% (inactive) in assay [6]. Further, the growth in [7] was 108% (inactive); in assay [8], 109% (inactive); in [9], 98.5% (inactive); in assay [10], 99.9% (inactive); in assay [11] it was 100% (inactive); in assay [12], 99.8% (inactive). In addition, the growth is 97.3% (inactive) in assay [13]; 91.7% (inactive) in assay [14]; 95.1% (inactive) in [15]; 101% (inactive) in assay [16]; 91.5% (inactive) in [17]; 97.3% (inactive) in assay [18].
Take `C=C[Se]CC(=O)/C=C/c1ccccc1`: the growth in [1] was 79.5% (inactive); in [2] it was 58.7% (inactive); in assay [3] it was 93.2% (inactive); in assay [4], 59.5% (inactive); in assay [5] it was 89.9% (inactive); in assay [6] it was 95.3% (inactive). Moreover, the growth in assay [7] is 53% (inactive); in [8], 104% (inactive); in assay [9], 89.1% (inactive); in assay [19], 66.1% (inactive); in [11], 82.3% (inactive); in assay [12], 108% (inactive). Moreover, the growth was 83.7% (inactive) in assay [13]; 87.9% (inactive) in assay [14]; 87.2% (inactive) in [15]; 56.1% (inactive) in [16]; 26.6% (inactive) in [18].
As for `CNC(=O)CCl`, the growth in assay [1] is 118% (inactive); in [2], 109% (inactive); in [3], 106% (inactive); in assay [4], 105% (inactive); in assay [5], 107% (inactive); in assay [6], 101% (inactive). Further, the growth in [7] is 102% (inactive); in assay [8], 107% (inactive); in [9] it was 113% (inactive); in assay [19], 104% (inactive); in assay [10] it was 103% (inactive); in [12] it was 101% (inactive). Besides, the growth in [13] was 101% (inactive); in assay [14] it was 107% (inactive); in assay [15], 98.2% (inactive); in assay [16], 99.6% (inactive); in assay [17] it was 95.1% (inactive); in assay [18] it was 108% (inactive).
In the case of `O=CC1(c2ccccc2)CCN(Cc2ccccc2)CC1`, the growth was 99.4% (inactive) in [1]; 97.8% (inactive) in assay [2]; 102% (inactive) in [3]; 105% (inactive) in [4]; 107% (inactive) in assay [5]; 103% (inactive) in [6]. Also, the growth in assay [7] is 114% (inactive); in assay [8], 108% (inactive); in assay [9], 105% (inactive); in assay [19] it was 115% (inactive); in assay [11], 105% (inactive); in assay [12] it was 106% (inactive). The growth in assay [13] is 98.5% (inactive); in [15], 103% (inactive); in assay [16], 102% (inactive); in assay [17], 101% (inactive); in assay [18], 101% (inactive).
As for `CCN(CC)CCn1c(=O)n(C)c2ccccc21`, the growth in [1] was 104% (inactive); in assay [2], 99.3% (inactive); in assay [3], 113% (inactive); in assay [4] it was 101% (inactive); in assay [5], 117% (inactive); in assay [6] it was 109% (inactive). Further, the growth in [7] was 106% (inactive); in assay [8], 109% (inactive); in assay [9], 106% (inactive); in assay [19], 95.5% (inactive); in assay [11], 109% (inactive); in assay [12], 124% (inactive). For the same compound, the growth in assay [13] was 105% (inactive); in assay [14], 105% (inactive); in [15], 102% (inactive); in [16], 111% (inactive); in assay [17], 101% (inactive); in assay [18], 99.8% (inactive).
On to `O=C1CN2CCC1CC2`, for which the growth is 100% (inactive) in [1]; 100% (inactive) in [2]; 109% (inactive) in assay [3]; 106% (inactive) in assay [4]; 101% (inactive) in assay [5]; 109% (inactive) in assay [6]. The growth in [7] is 105% (inactive); in assay [8] it was 108% (inactive); in assay [9] it was 107% (inactive); in [19], 101% (inactive); in assay [11], 91.1% (inactive); in assay [12] it was 94.5% (inactive). Besides, the growth is 102% (inactive) in assay [13]; 103% (inactive) in [15]; 100% (inactive) in assay [16]; 124% (inactive) in [17]; 102% (inactive) in assay [18].
On to `Nc1cccnc1`, for which the growth is 101% (inactive) in assay [1]; 90.4% (inactive) in assay [2]; 105% (inactive) in assay [3]; 104% (inactive) in [4]; 116% (inactive) in [5]; 129% (inactive) in [6]. Besides, the growth in assay [7] was 105% (inactive); in assay [8], 106% (inactive); in assay [9] it was 119% (inactive); in [10], 104% (inactive); in [11] it was 106% (inactive); in assay [12] it was 110% (inactive). Besides, the growth is 122% (inactive) in assay [13], 105% (inactive) in [14], 104% (inactive) in assay [16] and 112% (inactive) in assay [18].
For the compound `Clc1ccc(COC(Cn2ccnc2)c2ccc(Cl)cc2Cl)c(Cl)c1` (stereo not drawn), the growth in assay [1] is 41.5% (inactive) and 45.3% (inactive); in assay [2], 65% (inactive); in assay [3], 41.2% (inactive) and 54.6% (inactive); in [4], 38.4% (inactive); in assay [5] it was 64.5% (inactive) and -11.4% (active); in assay [6], 49% (inactive) and 63.2% (inactive). The growth in [7] was 79.7% (inactive) and 91% (inactive); in assay [8], 38.3% (inactive) and 22.3% (inactive); in assay [9], 48.9% (inactive) and 64.2% (inactive); in assay [19], 74.3% (inactive); in assay [10], 21.7% (inactive) and -21.9% (active); in [11] it was 46.4% (inactive) and 36.5% (inactive). The growth was 8.47% (active) and 20.5% (inactive) in [13]; 39.3% (inactive) and 35% (inactive) in assay [15]; 14.6% (inactive) and 16.1% (inactive) in assay [16]; 47.4% (inactive) in assay [17]; 40.2% (inactive) and 43.2% (inactive) in assay [18].
